Vaccinia Venus: qHTS for Stage-Specific Inhibitors of Vaccinia Orthopoxvirus: Venus Reporter Primary qHTS; 330,000 tested, 0.46% active; Potency, µM (highest dose often 36.5 µM), for the others: at the top dose activity change, negative = inhibition, usual class: inhibitors; AID 720580, 2013; Vaccinia virus Venus reporter expression, fluorescence; calls by dose curve; tested in A549 cells; also: potency is read from the fitted curve at half-maximal effect; nearly all actives have a fitted effect of over 30% in size
VACV mCherry inh: qHTS for Stage-Specific Inhibitors of Vaccinia Orthopoxvirus: mCherry Reporter Primary qHTS; Vaccinia virus mCherry reporter infection, fluorescence; Potency, µM (highest dose often 36.5 µM), without a hit: top-dose activity change, negative = inhibition, hits mostly inhibitors; 310,000 tested, 0.63% active; AID 720579, 2013; calls by dose curve; tested in A549 cells; also: potency is read from the fitted curve at half-maximal effect; nearly all actives have a fitted effect of over 35% in size
FMDV antiviral: High Throughput Screening for Foot and Mouth Disease Virus Antivirals; FMDV antiviral cell-based qHTS; Potency, µM (titrated, usually from 57.9 µM), for the others: at the highest dose activity change, negative = inhibition, actives largely listed as inhibitors; 410,000 tested, 1.2% active; calls by dose curve; tested in HEK293T cells; also: read-out not given here; potency is read from the fitted curve at half-maximal effect; nearly all actives have a fitted effect of over 45% in size
HCMV inh: qHTS Assay for inhibitors of the human cytomegalovirus (HCMV) | HFF cells, HCMV-luciferase reporter, 72 h; active compounds read low | activity change, negative = inhibition, % at 57.5 µM | 410,000 tested, 4.5% active; in the data active = activity change below about -60%; inconclusive = no clear call, values can overlap the other calls; inactive = above about -39%
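After 16 h attachment at 37C, HFF cells received test compound and HCMV-luciferase (1 PFU/cell); reporter luminescence read 72 h later, data normalized against buffer-only and known inhibitor Salinomycin.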
MARV entry inh: qHTS for inhibitors of binding or entry into cells for Marburg Virus. Potency, µM (doses to about 37.8 µM), inactives show top-dose activity change, negative = inhibition, hits mostly inhibitors. 300,000 tested, 1.8% active. AID 540276, 2011. Marburg virus pseudotyped entry inhibition, cell reporter; calls by dose curve; tested in HEK293 cells; also: potency is read from the fitted curve at half-maximal effect
Lassa entry inh: qHTS for Inhibitors of binding or entry into cells for Lassa Virus. Lassa virus pseudotype entry inhibition, cell reporter. Potency, µM (series often up to 37.9 µM), inactives show at the highest dose activity change, negative = inhibition, most hits filed as inhibitors. 300,000 tested, 1.2% active. AID 540256, 2011; calls by dose curve; tested in HEK293 cells; also: potency is read from the fitted curve at half-maximal effect; nearly all actives have a fitted effect of over 50% in size
The depositor's hits bear a star; i = inactive; ? = inconclusive; / = no result shown; [ ] = dose if it differs, or a comment. Only some compounds are listed: those with a hit (about 6.5% of all), similar ones and a draw of the others. % is scaled to controls: 0 for no effect and ±100 for the full control effect.

SMILES	Vaccinia Venus	VACV mCherry inh	FMDV antiviral	HCMV inh	MARV entry inh	Lassa entry inh
O=c1c2cc(NC(=S)NCCCN3CCC(Cc4ccccc4)CC3)ccc2nc2n1CCCCC2	?	-21%	-21%	-96*	7.1µM*	?
N/C(Cc1ccc(Cl)cc1)=N\OC(=O)c1ccc2ccccc2c1	-5%	-12%	-10%	10	2.8µM*	?
CCN=C1NC(c2ccc(F)cc2)C(C(=O)OC)=C(C)N1Cc1cccc(C(F)(F)F)c1 (stereo not given)	/	/	/	13	/	/
Cc1nn(-c2cccc(C(F)(F)F)c2)c(Cl)c1/C=N/Nc1cccc(C(=O)O)c1	-14%	i	-18%	152	?	?
CC1CC(NC(=O)/C=C/C(=O)O)CC(C)(C)C1 (stereo not given)	-6%	i	9%	2	-13%[14.2 µM]	-4%
Cc1ccccc1-c1cccc([C@@H]2C[C@H]3C(CN2)CON3C)c1 (stereo not given in full)	6%	-22%	-11%	-17	/	/
CC1CCC(C(C)C)C(OC(=O)Cn2c(COc3ccccc3)[n+](C)c3ccccc32)C1 (stereo not given)	?	?	28µM*	-100*	?	?
O=C1C(NS(=O)(=O)c2ccc(Br)cc2)=C(N2CCCCC2)C(=O)c2ccccc21	/	/	-8%	6	/	/
CN1CC(C(=O)c2ccc([N+](=O)[O-])cc2)C(c2ccc(Cl)cc2)C1 (stereo not given)	-12%	?	-18%	-64*	-23%[46.1 µM]	4%
Cc1cc(C)cc(C(=O)NCC(=O)N2CCN(C(c3ccccc3)c3ccccc3)CC2)c1	-15%	-29%	3%	33	13µM*	-20%[46.1 µM]
COCCCn1c(-c2ccc(OC)cc2)cc(C(=O)NC2CCCCCCC2)c1C	-27%	?	-3%	-65*	?	?
Cc1ccc(-c2nc3ccccc3o2)cc1NC(=O)C(C)Oc1ccccc1 (stereo not given)	-20%	4%	/	/	/	/
Nc1ncnc2c1nc(Cl)n2C1OC(CO)C(O)C1O (stereo not given)	-28%	?	?	/	/	/
CC(C)C[C@@H](CN1CCCC1CN1C(=S)NC[C@@H]1Cc1ccccc1)N1C[C@H](Cc2ccccc2)N(CC2CCCCC2)C1=S (stereo not given in full)	-3%	-6%	-16%	-10	/	/
CCOC(=O)C1=CCN(S(=O)(=O)c2ccc(F)cc2)C1c1ccccc1 (stereo not given)	2%	28%	?	-15	/	/
COc1ccc(NC(=O)c2c(C)oc3ccc(O)c(CN4CCN(Cc5ccccc5)CC4)c23)cc1Cl	-25%	-11%	-19%	-14	?	7.9µM*
N#Cc1cccc(C(c2nnnn2Cc2ccccc2)N2CCCC2)c1 (stereo not given)	-15%	-2%	/	14	0%	2%
C=CCn1c(C)cc(C(=O)Cn2c(C(C)O)nc3ccccc32)c1C (stereo not given)	-29%	-25%	?	-66*	-15%[46.1 µM]	-28%
c1ccc(Cc2nnc(Sc3ccccc3)c3ccccc23)cc1	-23%	-15%	?	-88*	-28%	-16%
Cc1sc2nc(C3CC3)nc(N3CCN(C(=O)c4ccc(F)cc4)CC3)c2c1C	-5%	-11%	-28%	-81*	?	?
COc1ccc(CN(C)CCCn2cnc3c(OCc4ccccc4)ncnc32)cc1	-16%	?	-20%	-97*	/	/
COc1ccc(C(NC(C)=O)c2ccc3cccnc3c2O)cc1OC (stereo not given)	?	7.9µM*	/	/	/	/
O=C(Nc1cccnc1)Nc1cc(Cl)cc(Cl)c1	?	-27%	?	-61*	-15%	1%
Nc1cc2c(cc1Br)-c1ccc(F)cc1C2O (stereo not given)	-2%	?	21%	17	5%[46.1 µM]	27%[46.1 µM]
Cc1ccsc1C1C(C#N)=C(N)Oc2n[nH]c(C)c21 (stereo not given)	-12%	-1%	32µM*	-11	?	-4%
Cc1cc(C)c(C(=O)CC(=O)c2ccccc2Cl)c(O)c1	-24%	i	57%	-70*	?	-11%
COc1ccc(C2/C=C\CN(C(=O)C3CC3)[C@H](Cc3ccccc3)C(=O)N2Cc2ccc(F)cc2)cc1 (stereo not given in full)	?	?	0%	/	/	/
